Measurements taken from PubChem BioAssay AID720597 (Broad Institute, 2013).
Results with a measured potency or affinity are listed apart. The source made the active and inactive calls.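 The calls were made as follows: active = fitted half-maximal dose no more than twice the top valid tested dose, for compounds that lower signal; inconclusive = fit invalid, or curve flat with activity between -70 and -30; inactive = potency past limit, curve flat within ±30, or signal increasing.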

target: NAD-dependent protein deacylase sirtuin-5, mitochondrial (Homo sapiens) (UniProt Q9NXA8); assay: blockers of sirtuin-5 peptide desuccinylation – biochemical, fluorescence imaging, cherry-pick, set 6, dose response (AID 720597); settings: Purified SirT5, succinyl-peptide-AMC/trypsin fluorescence; series mostly up to 15 µM;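 also: lower AMC signal can also come from blocking the trypsin step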
Sequence (Q9NXA8 whole entry, looked up): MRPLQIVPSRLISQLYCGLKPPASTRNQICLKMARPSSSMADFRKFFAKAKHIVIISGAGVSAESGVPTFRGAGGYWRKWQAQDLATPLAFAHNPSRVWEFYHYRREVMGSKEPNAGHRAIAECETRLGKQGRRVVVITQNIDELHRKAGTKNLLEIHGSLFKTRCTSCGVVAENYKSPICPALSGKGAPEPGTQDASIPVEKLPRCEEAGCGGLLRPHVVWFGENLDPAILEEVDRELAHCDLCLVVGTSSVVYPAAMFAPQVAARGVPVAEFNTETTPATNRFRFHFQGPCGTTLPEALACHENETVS

outcome, inactive:
CN(C)CCCNC(=O)C[C@H]1CC[C@H]2[C@@H](COC[C@H](O)CN2S(=O)(=O)c2ccc(F)cc2)O1
C[C@H]1CN([C@@H](C)CO)S(=O)(=O)c2ccc(/C=C/c3ccccc3)cc2O[C@@H]1CN(C)C(=O)Nc1ccc(F)cc1
C[C@H](CO)N1C[C@H](C)[C@@H](CN(C)Cc2ccc(Cl)c(Cl)c2)Oc2c(NC(=O)c3ccc(-c4nccs4)cc3)cccc2C1=O
Cc1ccc(S(=O)(=O)Nc2ccc3c(c2)C(=O)N([C@@H](C)CO)C[C@H](C)[C@@H](CN(C)S(=O)(=O)c2ccccc2)OCCCC[C@@H](C)O3)cc1
COc1ccc(NC(=O)N(C)C[C@@H]2Oc3cc(C#CCC(C)C)ccc3S(=O)(=O)N([C@H](C)CO)C[C@@H]2C)cc1
O=C(CC1CC1)N1[C@@H](CO)[C@@H]2c3ccccc3N(S(=O)(=O)c3ccc(F)cc3)C[C@@H]21
C[C@@H]1CN([C@H](C)CO)S(=O)(=O)c2ccc(C#Cc3ccc(F)cc3)cc2O[C@@H]1CN(C)S(=O)(=O)c1ccc(F)cc1
COc1ccc(S(=O)(=O)Nc2ccc3c(c2)C(=O)N([C@@H](C)CO)C[C@H](C)[C@H](CN(C)Cc2ccc(Oc4ccccc4)cc2)O3)cc1
CCCNC(=O)N1CC(=O)N2[C@H](CO)[C@@H](c3ccc(-c4ccc(F)cc4)cc3)[C@@H]2C1
O=C(C[C@H]1CC[C@H]2[C@@H](COC[C@@H](O)CN2C(=O)c2ccncc2)O1)Nc1ccc(-c2ccccc2)cc1
C[C@H](CO)N1C[C@H](C)[C@H](CN(C)C(=O)Nc2ccc(F)cc2)Oc2cc(/C=C/c3ccccc3)ccc2S1(=O)=O
C[C@H]1CN([C@@H](C)CO)C(=O)c2cc(NC(=O)Cn3cnnn3)ccc2O[C@@H]1CN(C)S(=O)(=O)c1ccc(F)cc1
COc1ccc(S(=O)(=O)Nc2ccc3c(c2)C(=O)N([C@@H](C)CO)C[C@@H](C)[C@H](CN(C)Cc2ccc(C(F)(F)F)cc2)OCCCC[C@@H](C)O3)cc1
COc1ccc(NC(=O)Nc2ccc3c(c2)C(=O)N([C@H](C)CO)C[C@@H](C)[C@@H](CN(C)Cc2ccc(C(F)(F)F)cc2)O3)cc1
C[C@H]1CN([C@@H](C)CO)C(=O)c2cc(NC(=O)CCN3CCOCC3)ccc2O[C@H]1CN(C)C(=O)Nc1ccc2c(c1)OCO2
C[C@H](CO)N1C[C@H](C)[C@@H](CN(C)Cc2ccc(Cl)c(Cl)c2)Oc2ccc(NC(=O)CCCCCC(=O)Nc3ccccc3N)cc2CC1=O
C[C@@H](O)C#Cc1ccc2c(c1)O[C@H](CN(C)Cc1ccc(-c3ccccc3)cc1)[C@@H](C)CN([C@@H](C)CO)S2(=O)=O
C[C@@H]1CCCCO[C@H](CN(C)S(=O)(=O)c2ccc(Cl)cc2)[C@H](C)CN([C@@H](C)CO)C(=O)c2cc(N(C)C)ccc2O1
CCC(=O)NC[C@H]1[C@@H](c2ccccc2)[C@H](CO)N1C(=O)C1CCC1
Cn1cnc(CCNC(=O)C[C@@H]2CC[C@@H]3[C@H](COC[C@H](O)CN3C(=O)C3CCCC3)O2)c1
CO[C@@H]1CN(C)C(=O)c2ccc(NC(=O)Nc3ccccc3)cc2OC[C@@H](C)N(C(C)=O)C[C@H]1C
CCCNC(=O)N1CC2(C1)[C@H](c1ccccc1)[C@H](CO)N2Cc1cccc(F)c1
C[C@@H]1CN([C@H](C)CO)C(=O)c2cc(NS(=O)(=O)c3ccc(F)cc3)ccc2O[C@@H](C)CCCCO[C@@H]1CN(C)CC1CCCCC1
O=C(NCC[C@@H]1CC[C@@H](NS(=O)(=O)c2cccc(F)c2)[C@@H](CO)O1)C1CCOCC1
O=C(C1CCCC1)N1CC2(C1)[C@H](c1ccccc1)[C@@H](CO)N2Cc1ccc(Cl)cc1
C[C@H](CO)N1C[C@H](C)[C@H](CN(C)Cc2ccc(Oc3ccccc3)cc2)Oc2ccc(NC(=O)CCCCCC(=O)Nc3ccccc3N)cc2CC1=O
COc1ccc(S(=O)(=O)N(C)C[C@H]2OCCCC[C@@H](C)Oc3ccc(NS(=O)(=O)c4ccc(C)cc4)cc3C(=O)N([C@@H](C)CO)C[C@H]2C)cc1
COc1cccc(S(=O)(=O)N(C)C[C@H]2Oc3cc(C4=CCCCC4)ccc3S(=O)(=O)N([C@@H](C)CO)C[C@@H]2C)c1
